# Results published in the supplement of paper PMC6992640.
# ± gives the standard deviation of the averaged measurements.
# How the values were obtained:
# Assay in all cases: cell viability (% of vehicle); higher = less cytotoxic
# [1] = system: HCI01 (cells of a triple-negative basal-like breast cancer xenograft); conditions: 10 µM; 72 h
# [2] = system: HCI03 (cells of an ER-positive luminal breast cancer xenograft); conditions: 10 µM; 72 h
# [3] = system: HCI09 (cells of a triple-negative luminal androgen receptor type breast cancer xenograft); conditions: 10 µM; 72 h
# [4] = system: HCI11 (cells of an ER-positive luminal breast cancer xenograft); conditions: 10 µM; 72 h
# [5] = system: HCI13 (cells of an ER-positive luminal breast cancer xenograft); conditions: 10 µM; 72 h
# [6] = system: HCI16 (cells of a triple-negative basal-like breast cancer xenograft); conditions: 10 µM; 72 h
# [7] = system: UCD52 (cells of a triple-negative basal-like breast cancer xenograft); conditions: 10 µM; 72 h
# [8] = system: WHIM2 (cells of a triple-negative basal-like breast cancer xenograft); conditions: 10 µM; 72 h
# [9] = system: HCI01; conditions: 1 µM; 72 h
# [10] = system: UCD52; conditions: 1 µM; 72 h
# [11] = system: WHIM2; conditions: 1 µM; 72 h
# [12] = system: WHIM30 (cells of a triple-negative basal-like breast cancer xenograft); conditions: 1 µM; 72 h
# [13] = system: WHIM30; conditions: 10 µM; 72 h
SMILES,cell viability [1],cell viability [2],cell viability [3],cell viability [4],cell viability [5],cell viability [6],cell viability [7],cell viability [8],cell viability [9],cell viability [10],cell viability [11],cell viability [12],cell viability [13]
COc1cc(Cc2cnc(N)nc2N)cc(OC)c1OC [Trimethoprim],78.3 ± 37,144,91.1 ± 7.9,93,117 ± 22,120,95.4 ± 7.4,118 ± 7.3,,,,,
CCC1(c2ccccc2)C(=O)NCNC1=O [Primidone],78.1 ± 54,162,105 ± 2.9,90.6,134.7 ± 0.7,121,85.1 ± 8.9,100 ± 33,,,,,
COc1ccc2cc(CCC(C)=O)ccc2c1 [Nabumetone],170 ± 32,172,200 ± 62,141,199 ± 10,136,151 ± 25,117 ± 11,,,,,
CC[C@@]1(O)C(=O)OCc2c1cc1n(c2=O)Cc2cc3c(CN(C)C)c(O)ccc3nc2-1.Cl [Topotecan HCl],38 ± 13,,35.2 ± 10,51.9,54.7 ± 1.9,69.1,42 ± 7.3,43.7 ± 2.5,65.4,93.4,49.6,41.7,82.1 ± 9.8
CCN1CCN(C(=O)NC(C(=O)NC2C(=O)N3C(C(=O)O)=C(CSc4nnnn4C)CSC23)c2ccc(O)cc2)C(=O)C1=O (stereo not drawn) [Cefoperazone],110.1 ± 0.54,158,120 ± 16,132,174 ± 9.6,104,131 ± 18,108 ± 22,,,,,
COc1ccc(Cl)cc1C(=O)NCCc1ccc(S(=O)(=O)NC(=O)NC2CCCCC2)cc1 [Glibenclamide],103 ± 13,151,93.7 ± 16,93.2,108.2 ± 0.86,110,119 ± 3.5,134.7 ± 0.95,,,,,
Cc1c(OCC(F)(F)F)ccnc1CS(=O)c1nc2ccccc2[nH]1 (stereo not drawn) [Lansoprazole],170 ± 24,160,97.4 ± 32,128,142 ± 24,144,190 ± 5.9,,,,,,
COc1cccc2c1C(=O)c1c(O)c3c(c(O)c1C2=O)CC(O)(C(=O)CO)CC3OC1CC(N)C(O)C(C)O1.Cl (stereo not drawn) [Epirubicin HCl],56.2 ± 19,,26.2 ± 13,50.5,,35.4,22.7 ± 4,29.1 ± 15,105,35.9,22.2,46.4,50.8 ± 12
COC(c1ccccc1)(c1ccccc1)C(Oc1nc(C)cc(C)n1)C(=O)O (stereo not drawn) [Ambrisentan],79.8 ± 52,128,92.8 ± 15,84,94.1 ± 1.8,106,74.7 ± 11,107 ± 16,,,,,
OCCN1CC(O)C(O)C(O)C1CO (stereo not drawn) [Miglitol],68.9 ± 43,136,99.2 ± 8.7,92.4,113 ± 0.17,116,86.2 ± 7.9,95.7 ± 50,,,,,
CC(C)CC(NC(=O)C(CCc1ccccc1)NC(=O)CN1CCOCC1)C(=O)NC(Cc1ccccc1)C(=O)NC(CC(C)C)C(=O)C1(C)CO1 (stereo not drawn) [Carfilzomib (PR-171)],32.3 ± 3.5,,25.7 ± 4.7,55.9,32.9 ± 4.7,38.9,64.4 ± 11,26.4 ± 11,29.2,16.6,43.9,22.9,68.8 ± 2.6
CC1OC(OCC2OC(Oc3c(-c4ccc(O)c(O)c4)oc4cc(O)cc(O)c4c3=O)C(O)C(O)C2O)C(O)C(O)C1O (stereo not drawn) [Rutin],107 ± 32,128,101 ± 9.8,102,118 ± 8.5,138,103 ± 14,122 ± 9.8,,,,,101 ± 13
Cc1nc(=O)c2cc(CN(C)c3ccc(C(=O)NC(CCC(=O)O)C(=O)O)s3)ccc2[nH]1 (stereo not drawn) [Raltitrexed],93.9 ± 5.5,122,104 ± 27,86.9,95.59 ± 0.3,99,106 ± 4,116 ± 2,,,,,
CN=C(NC#N)NCCSCc1nc[nH]c1C [Cimetidine],136 ± 22,124,93.85 ± 0.84,101,102 ± 16,115,88.1 ± 5.3,87.8 ± 19,,,,,120 ± 4.4
Nc1nc(N)c2nc(-c3ccccc3)c(N)nc2n1 [Triamterene],105 ± 25,148,116 ± 17,109,120 ± 12,138,123 ± 28,94.5 ± 15,,,,,122 ± 17
O=C(O)CSCC(=O)NC1CCSC1=O (stereo not drawn) [Erdosteine],105 ± 12,125,108 ± 27,108,87.3 ± 5.8,134,94.1 ± 8.3,119 ± 33,,,,,177 ± 44
CO[C@H]1O[C@@H]2O[C@@]3(C)CC[C@H]4[C@H](C)CC[C@@H]([C@H]1C)[C@@]24OO3 [Artemether (SM-224)],102 ± 17,111,79.3 ± 25,74.7,84.1 ± 3.5,123,77 ± 4.6,117 ± 3.2,,,,,99.8 ± 3.1
CCOC(=O)c1c(C)n(C)c2ccc(O)cc12 [Mecarbinate],72.1 ± 43,152,111 ± 4.2,90.9,135 ± 14,115,87.3 ± 3.8,99.6 ± 22,,,,,
CCn1cc(C(=O)O)c(=O)c2cc(F)c(N3CCNC(C)C3)c(F)c21.Cl (stereo not drawn) [Lomefloxacin HCl],97.5 ± 19,95.2,94.5 ± 7.8,96.1,76 ± 14,107,91.5 ± 2.9,83.75 ± 0.15,,,,,150 ± 10
Oc1ccc(C2CNCCc3c2cc(O)c(O)c3Cl)cc1 (stereo not drawn) [Fenoldopam],125 ± 16,101,107 ± 8.1,101,90.4 ± 2.4,124,110.5 ± 0.48,96.8 ± 13,,,,,126 ± 9.5
COc1cc2nc(N3CCN(C(=O)c4ccco4)CC3)nc(N)c2cc1OC.Cl [Prazosin HCl],152 ± 2.9,129,36.9 ± 1.6,131,108 ± 16,156,140 ± 7.2,52.5 ± 4.7,,,,,114 ± 1.7
COC(=O)N=NC=C1C=[N+]([O-])c2ccccc2N1O [Carbadox],106 ± 3.1,116,97.8 ± 8.7,107,106 ± 28,98.8,72.3 ± 12,96.8 ± 9.7,,,,,114 ± 9.4
O=c1[nH]c(=O)n(C2CC(O)C(CO)O2)cc1F (stereo not drawn) [Floxuridine],122 ± 5.9,103,103 ± 20,131,84.4 ± 5.7,161,167 ± 12,105 ± 13,,,,,149 ± 34
CCC1(O)CC2CN(CCc3c([nH]c4ccccc34)C(C(=O)OC)(c3cc4c(cc3OC)N(C)C3C(O)(C(=O)OC)C(OC(C)=O)C5(CC)C=CCN6CCC43C65)C2)C1 (stereo not drawn) [vinblastine],123 ± 3.3,91.1,45.7 ± 42,96.2,37.6 ± 3.4,164,68 ± 10,80.7 ± 22,,,,,124 ± 17
CC(=O)Nc1ccccc1 [Acetanilide],76.6 ± 44,163,99.2 ± 7.3,81.8,110 ± 8.1,138,75.2 ± 13,126 ± 14,,,,,
CC(C)C1CCC(C(=O)NC(Cc2ccccc2)C(=O)O)CC1 (stereo not drawn) [Nateglinide],84.1 ± 62,131,76.3 ± 6.6,87.4,112 ± 18,110,94 ± 4.4,117 ± 19,,,,,122 ± 17
COc1ccc2nc(S(=O)Cc3ncc(C)c(OC)c3C)[nH]c2c1 (stereo not drawn) [Omeprazole],127 ± 30,149,94.2 ± 5.6,102,94 ± 3.6,121,138 ± 16,99.8 ± 23,,,,,192 ± 5.1
CC12CCC(O)CC1=CCC1C2CCC2(C)C(c3cccnc3)=CCC12 (stereo not drawn) [Abiraterone],138 ± 7.1,168,86.1 ± 4.6,76.6,145 ± 42,111,94.1 ± 9.2,131 ± 6.1,,,,,156 ± 22
